This is a sample that favours compounds with a hit; in the whole collection about 12% have one here.
JMJD2A Tudor: inhibitors of human JMJD2A Tudor domain; O75164; AlphaScreen JMJD2A-Tudor / H3K4me3 peptide binding; Potency, µM (top dose mostly 114 µM), most hits filed as inhibitors; actives 4.4% (n = 390,000); AID 504339; note: nearly all actives have a fitted effect of over 50% in size
HP1b binding inh: blocks HP1-beta chromodomain binding to methylated histone tails. P83916. actives 0.56% (n = 390,000). Potency, µM (highest dose often 114 µM), actives largely listed as inhibitors. AlphaScreen HP1-beta / biotin-H3K9me3 peptide binding; note: nearly all actives have a fitted effect of over 70% in size
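HP1-beta protein (50 nM final) preincubated 30 min at room temperature with biotinylated H3(1-18)K9me3 peptide (50 nM) in PBS pH 7.4, 0.01% Tween-20, then compound added for 30 min. AlphaScreen streptavidin donor/nickel chelate acceptor beads (10 ug/mL final), 30 min dark, luminescence read.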
G9a inh: inhibitors of human histone lysine methyltransferase G9a; actives 8.8% (n = 350,000); G9a H3K9 monomethylation, AlphaScreen, 2 h; Potency, µM (doses to about 102 µM), actives largely listed as inhibitors; note: nearly all actives have a fitted effect of over 75% in size
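Quantitative HTS format: methyltransferase activity on a biotin-tagged H3K9 peptide is measured by AlphaScreen, using a rabbit anti-monomethyl-H3K9 antibody with streptavidin donor and anti-IgG acceptor beads. Final levels are 20 nM enzyme, 500 nM peptide, 20 uM SAM; 2 h RT.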
BAZ2B inh: BAZ2B (human) inhibition. AlphaScreen BAZ2B-H3K14Ac peptide displacement. Potency, µM (highest dose often 114 µM), usual class: inhibitors. actives 4.4% (n = 360,000). Q9UIF8; note: nearly all actives have a fitted effect of over 60% in size
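Protein-peptide AlphaScreen: BAZ2B 50 nM, b-H3K14Ac 50 nM, 1x PBS pH 7.4 + 0.01% Tween-20. Preincubation 30 min RT; cpd 30 min RT (top 110 uM); beads 20 min RT, light-protected.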
Sfp inh: blocks B. subtilis Sfp PPTase activity; Biochemical Sfp PPTase activity, qHTS; Potency, µM, usual class: inhibitors; actives 3.5% (n = 310,000);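 note: the enzyme is Sfp with the accession as filed and its product quenches rhodamine fluorescence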
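Reaction rates are the 30-min fluorescence difference (ex 525, em 598 nm) in wells containing 15 nM Sfp, 5 uM rhodamine-CoA and 12.5 uM BHQ-2-YbbR at pH 7.6 with 10 mM MgCl2.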
Numbers stand for hits; - = inactive; ? = inconclusive; . = no result given; ! = not confirmed by another sample; [ ] = another dose, or the depositor's remark. Calls come from the whole dose curve; as a rule, active = well fitted curve in the direction sought with a large enough effect; inconclusive = small, poorly fitted or top-dose-only effect, or another doubt; inactive = no such curve, though single readings can be large; an effect the other way counts as inactive or inconclusive.

SMILES	JMJD2A Tudor	HP1b binding inh	G9a inh	BAZ2B inh	Sfp inh
O=S(=O)(/C(=C/c1ccc(C(F)(F)F)cc1)c1nc2ccccc2[nH]1)c1ccccc1	79µM	-	-	-	-
CC1CCN(S(=O)(=O)c2ccc3c(c2)N(C)C(=O)CC(=O)N3C)CC1	-	-	28µM	-	-
Cc1ccc(NC(=O)CN2C(=O)C3CC=C(Cl)CC3C2=O)cc1 (stereo unspecified)	-	-	-	-	-
Nc1nc(SCc2cccc([N+](=O)[O-])c2)n[nH]1	-	-	-	-	-
Clc1ccc(-n2cccc2CN2CCc3c([nH]c4ccccc34)C2c2ccccn2)nc1 (stereo unspecified)	35µM	-	18µM	25µM	-
CC(C)Oc1ccc(S(=O)(=O)N2CCOCC2)cc1NC(=O)c1cccc(S(=O)(=O)N2CCCC2)c1	-	-	.	.	.
COc1ccc(NC(=O)Cn2ccn(-c3ccc(C)c(C)c3)c(=O)c2=O)cc1Cl	-	-	-	-	.
CC(C)[C@@H](CC(=O)N[C@@H]1CCCC[C@H]1C(=O)N[C@H](CC(=O)N[C@@H](CCC(=O)O)CC(=O)O)Cc1c[nH]c2ccccc12)NC(=O)C[C@H](CO)NC(=O)[C@@H]1CNCC[C@H]1N	.	.	.	.	-
O=C(COC(=O)c1cnccn1)c1ccc([N+](=O)[O-])cc1	-	-	25.1µM	?	20µM
COc1ccc(-c2c(-c3ccccc3OC)sc3ccccc23)cc1OC	-	-	-	-	-
Cc1ccc(C)c(N2CCN(C(=O)c3ccc(N4CCOCC4)c([N+](=O)[O-])c3)CC2)c1	56µM	45µM	45µM	?	-
Cc1cc(C)cc(NC(=O)Cn2nnc(C(=O)NCc3ccccc3Cl)c2N)c1	-	-	1.12µM	-	-
COc1ccc(N=C(NN)c2ccc3ccccc3n2)cc1	-	-	8.91µM	?	-
CC(C)C(=O)Nc1sc2c(c1C(N)=O)CCN(Cc1ccccc1)C2	-	-	71µM	-	-
Oc1[nH]c(=S)sc1C=C1N=c2ccccc2=N1	-	-	?	-	-
CCC12CN3CC(CC)(CN(C1)C3c1cccc(OC)c1O)C2=O (stereo unspecified)	-	-	-	-	.
O=C(O)c1ccc(N/N=C/c2c[nH]c3ccccc23)cc1	-	-	?	?	-
CCN1C(=NCc2ccco2)N[C@@H](c2cccc(F)c2)C(C(=O)OC)=C1C	?	-	40µM!	-	-
S=C(Nc1ccc(Cl)cc1Cl)N1CCCCC1	-	?	-	-	-
COc1cccc(NC(=O)C2C3C=CC4(O3)C2C(=O)N(CCCN2CCC(C)CC2)C4C(=O)NC2CCCCC2)c1 (stereo unspecified)	-	-	44.7µM	-	-
COc1cccc(/C(N)=N/OC(=O)Cc2ccccc2[N+](=O)[O-])c1	-	-	?	-	-
Oc1ccccc1/C=N/N1CCCCC1	-	-	-	.	-
N#CC(=C=[N-])c1nc2ccccc2nc1-[n+]1cccc(NC(=O)c2ccccc2)c1	-	-	-	-	8.9µM
Cc1ccc(-c2nsc(NC(=O)c3oc4cc(C)c(Cl)cc4c3C)n2)cc1	-	-	-	-	.
CCOC(=O)c1c(S(=O)(=O)N2CCC(C(=O)Nc3ccccc3OC)CC2)c(C)n(CC)c1C	-	-	-	-	.
SMILES	JMJD2A Tudor	HP1b binding inh	G9a inh	BAZ2B inh	Sfp inh
S=c1[nH]nc(CSc2nc3ccccc3s2)n1Cc1ccccc1	?	-	3.2µM	-	-
CCN(CC)CCCC(C)n1c(-c2ccccc2)nc2c(N(CCOC)CCOC)nc(C)nc21 (stereo unspecified)	.	.	.	.	-
CCN(CC)c1ccc(S(=O)(=O)N2CCOCC2)cc1NC(=O)COC(=O)/C=C/c1ccc(C)o1	-	-	45µM	-	.
O=C(C(c1ccccc1)c1ccccc1)N1CCN(Cc2ccccn2)CC1	4µM	?	?	56µM	-
Clc1cc(Cl)cc(CN2CCSCC2)c1	-	-	.	-	-
CC(C)[C@H](NC(=O)c1ccccc1)C(=O)OCc1nc2scc(-c3ccccc3)c2c(=O)[nH]1	-	-	-[12.7 µM]	-	-
Cc1cc(NS(=O)(=O)c2ccc(NC(=O)/C=C/c3ccccc3)cc2)nc(C)n1	-	-	.	.	.
COCCNC(=O)c1cc(S(=O)(=O)N(C)c2ccccc2OC)ccc1C	-	-	28.2µM	-	-
Cc1ccc(NC(=O)CN2C(=O)CCc3cc(S(=O)(=O)N4CCOCC4)ccc32)cc1F	-	-	-[12.7 µM]	-	.

Source: PubChem BioAssay
